Abeta yeast res = compounds reversing amyloid beta toxicity in yeast; yeast expressing A-beta42, growth rescue, OD600, 48 h; response scale: 0% DMSO, 100% iron-clioquinol control; Potency, µM (doses to about 46.1 µM), most hits filed as activators; 410,000 compounds, 0.063% hits; note: nearly all actives have a fitted effect of over 55% in size
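Growth rescue measured by 600 nm absorbance after 48 h yeast culture at 30 C with compound. Values normalized between DMSO and an equimolar ferric chloride plus clioquinol control.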
FUS yeast rescue = suppressors of FUS proteinopathy in yeast; S. cerevisiae FUS-expressing, growth rescue, OD600, 24 h; Potency, µM (series often up to 76.6 µM), usual class: activators; 390,000 compounds, 0.24% hits;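 note: plate controls were DMSO vehicle for no effect and reference control for full effect; nearly all actives have a fitted effect of over 55% in size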
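Cultures pregrown in 2.5% raffinose medium are shifted to minimal medium containing 2% galactose to express toxic FUS. Compounds are tested at several concentrations. After 24hr at 30C, growth is quantified at 600 nm absorbance.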
ERG Ets-DNA blk = blocks human ERG Ets domain binding to DNA | P11308 | fluorescence polarization, His-ERG Ets domain / labelled DNA | Potency, µM (series often up to 76.9 µM), for inactives: at the highest dose FP activity, negative = inhibition, most hits filed as inhibitors | 370,000 compounds, 0.028% hits; active = well fitted inhibition curve with a large enough effect in the polarisation, with a control signal flat; inconclusive = small, poorly fitted or top-dose-only effect, or effect the other way, or a change in a side signal; inactive = no such curve, though single readings can be large or run the other way; the % refers to the polarisation;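 note: polarization taken with two DNA probes labelled with fluorescein and Texas red; % of control where 0% means no effect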
Target sequence (P11308 whole entry, looked up, the tested form may be a part): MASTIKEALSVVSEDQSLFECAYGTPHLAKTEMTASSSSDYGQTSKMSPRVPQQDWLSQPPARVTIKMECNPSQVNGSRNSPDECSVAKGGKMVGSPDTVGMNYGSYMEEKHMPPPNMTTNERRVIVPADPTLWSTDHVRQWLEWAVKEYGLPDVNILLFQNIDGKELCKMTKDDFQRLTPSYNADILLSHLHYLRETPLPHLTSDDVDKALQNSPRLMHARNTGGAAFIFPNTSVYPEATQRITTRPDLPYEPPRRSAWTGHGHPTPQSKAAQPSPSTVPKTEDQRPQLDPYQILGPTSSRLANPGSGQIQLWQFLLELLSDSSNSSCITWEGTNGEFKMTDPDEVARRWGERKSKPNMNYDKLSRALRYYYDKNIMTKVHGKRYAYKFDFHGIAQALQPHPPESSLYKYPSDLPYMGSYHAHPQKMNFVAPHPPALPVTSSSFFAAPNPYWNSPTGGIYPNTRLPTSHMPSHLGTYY
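His-tagged ERG Ets domain (1 uM in the protein solution; 300mM KCl, 50mM Tris-HCl, 1mM EDTA, 1mM DTT, pH 7.5) received compound, then a probe mix of 5 nM fluorescein-DNA and 100nM Texas-615-DNA. Fluorescence polarization was read for both dyes.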
Mito fusion act = blocks mitochondrial division or promotes mitochondrial fusion | S. cerevisiae fusion-defective mutant growth rescue, CellTiterGlo 48 h | Potency, µM (highest dose often 46.1 µM), for inactives: at the top dose growth rescue (activation), hits mostly activators | 320,000 compounds, 0.23% hits; note: % of control where 0% means no effect; nearly all actives have a fitted effect of over 45% in size
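Yeast fusion mutant, YPEG (non-fermentable carbon), compound, 48 h at 37C non-permissive; CellTiterGlo added, 10 min RT, luminescence read. Rescued growth = division inhibition.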
aSyn yeast inh = inhibitors of alpha-synuclein toxicity in yeast | Yeast expressing alpha-synuclein, growth rescue, BacTiter-Glo, 24 h | Potency, µM (top dose mostly 46.1 µM), inactives show at the top dose growth rescue (activation), actives largely listed as activators | 370,000 compounds, 0.14% hits; note: % of control where 0% means no effect; nearly all actives have a fitted effect of over 65% in size
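Rescue of yeast growth: cells expressing toxic alpha-synuclein, induced in galactose at OD600 0.02, incubated with compound 24 h at 30 C. ATP luminescence quantified growth; inhibitors of toxicity appear as activators.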
TDP-43 yeast inh = TDP-43 toxicity inhibition in yeast; AID 652104; TDP-43 expressing yeast growth rescue, BacTiter-Glo, 24 h; Potency, µM (doses to about 46.1 µM), inactives show at the highest dose growth rescue (activation), actives largely listed as activators; 410,000 compounds, 1.8% hits; note: % of control where 0% means no effect; nearly all actives have a fitted effect of over 50% in size
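Yeast cells expressing TDP-43 under galactose induction are exposed to compounds for 24 hr at 30 deg C. BacTiter-Glo luminescence measures growth, so protective compounds score as activators.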
* hit, by the source's call; i = inactive; ? = inconclusive; nt = no result shown; ! = not active in a repeat; [ ] = another dose, or the depositor's remark. Rows were chosen to be rich in hits. Some 2.2% of all compounds tested hit in one or more screens of this group. Unless noted, calls come from the whole dose curve; as a rule, active = well fitted curve in the direction sought with a large enough effect; inconclusive = small, poorly fitted or top-dose-only effect, or another doubt; inactive = no such curve, though single readings can be large; an effect the other way counts as inactive or inconclusive. Potency is the fitted concentration of half-maximal effect.

SMILES | Abeta yeast res | FUS yeast rescue | ERG Ets-DNA blk | Mito fusion act | aSyn yeast inh | TDP-43 yeast inh
Cc1cc(C)n2nc(-c3cccc(Br)c3)cc2n1 | i | i | 14% | 2% | 5% | 11µM*
COc1ccccc1N1CCN(CCN2C(=O)CC(=C3c4ccccc4-c4ccccc43)C2=O)CC1 | i | 16µM* | -1% | nt | -12% | 3%
Cc1ccc(NC(=O)c2c(C)nn(-c3ccccc3)c2Cl)cc1 | i | i | -6% | 3% | 1% | 13µM*
COc1ccccc1N1CCN(C(=O)c2cnc(N3CCCCC3)c3ccccc23)CC1 | i | i | -4% | nt | nt | 0%
C=C(C)COc1ccc(-c2nc(N)ncc2-c2ccc(Br)cc2)c(O)c1 | i | i | -7% | -35% | -43% | 20µM*
CCOCCc1nn2c(=O)cc(COC(=O)COc3ccccc3Cl)nc2s1 | i | i | -3% | nt | nt | 12%
COc1ccc(N2CCN(c3nc4ccccc4nc3NS(=O)(=O)c3ccccc3)CC2)cc1 | i | i | -1% | -10% | -17% | 20µM*
Cc1ccc(C)c(NC(=O)C2CCCN2S(=O)(=O)c2cccnc2)c1 (centres undefined) | nt | i | nt | nt | nt | nt
O=C(Nc1ccccc1)C1Cc2c(-c3ccc4c(c3)OCO4)ccnc2O1 (centres undefined) | i | i | nt | nt | 16% | 35µM*
CCOc1ccc(C(=O)c2oc3ccccc3c2NC(=O)c2cc(-c3ccccc3)on2)cc1 | i | i | -6% | nt | nt | 13%
CCOc1ccc(-n2cc(-c3ccccc3)c3c(NC4CCCC4)ncnc32)cc1 | i | i | 4% | nt | nt | ?
CCN(CC)c1ccc(NC(=O)CSc2nc3ccccc3c(=O)n2-c2cc(S(=O)(=O)N(C)C)ccc2C)cc1 | i | 35µM* | 2% | -3% | -2% | -11%
O=C(Nc1nc2c(ccc3ccccc32)s1)c1ccco1 | i | ? | -5% | 7% | -1% | 5.6µM*
COc1ccc(C(O)c2nc(-c3ccc(Cl)cc3)cs2)cc1 (centres undefined) | ? | i | nt | nt | 11µM* | ?
COCCNC(=O)c1c(N)n(CCC2=CCCCC2)c2nc3ccccc3nc12 | i | 40µM* | 15% | -5% | -52% | ?
NC(=O)c1ccsc1NC(=O)COC(=O)Cc1ccccc1[N+](=O)[O-] | i | i | nt | nt | 4% | 5%
COc1ccc(NC(=O)C2C(c3ccc4c(c3)OCO4)=Nc3ccccc3N2C(C)=O)cc1 (centres undefined) | i | i | nt | nt | 9% | 25%
CC1Cc2ccccc2N1C(=S)Nc1ccc(S(N)(=O)=O)cc1 (centres undefined) | i | nt | -11% | -6% | 3% | ?
CCOC(=O)[C@]12CCCC=C1N(CCc1ccc(OC)c(OC)c1)C(=O)[C@H](CC(=O)NCC13CC4CC(CC(C4)C1)C3)C2 | i | ? | nt | nt | 10% | -1%
COc1ccc(N2CCN(S(=O)(=O)c3c(C)nc4scc(C)n4c3=O)CC2)cc1 | i | i | 8% | -9% | -51% | 14µM*!
N#Cc1cccc(C(=O)Nc2ccccc2C(=O)NC2CC2)c1 | i | i | 6% | 4% | -1% | -12%
CC1=C(C(=O)Nc2ccc([N+](=O)[O-])cc2)C(c2cccc(C(F)(F)F)c2)NC(=S)N1c1ccccc1 (centres undefined) | i | 10µM* | 8% | 2% | -3% | 0%
COC(=O)[C@]12C[C@H](CC(=O)N3CCOCC3)C(=O)N(Cc3cccc4ccccc34)C1=C[C@H](C(C)(C)C)O[C@@H]2C | nt | 22µM* | nt | nt | nt | nt
Cc1sc2ncnc(NCc3cccs3)c2c1C | i | i | 11% | -12% | -1% | 18µM*
COc1cccc(Cn2c(SCC(=O)N(C)c3ccccc3)nc3ccccc32)c1 | i | ? | 0% | nt | nt | 18µM*
SMILES | Abeta yeast res | FUS yeast rescue | ERG Ets-DNA blk | Mito fusion act | aSyn yeast inh | TDP-43 yeast inh
CCCNC(=O)c1cc2c(c(-c3cccc(-c4ccccc4F)c3)n1)[C@@H](CCO)N(C(=O)CC1CC1)C2 | i | ? | nt | nt | 0% | 14µM*
O=C(Cn1c(=O)n(CCCS(=O)(=O)C2CCCCC2)c(=O)c2ccccc21)Nc1ccccc1C(F)(F)F | i | i | -1% | nt | nt | -1%
COc1ccc(N2CCN(C(=O)CSc3c4c(nc5ccc(Cl)cc35)CCCC4)CC2)cc1 | i | ? | -4% | nt | nt | 32µM*
CC(=O)Nc1nc2c(s1)CCc1ccccc1-2 | nt | i | -8% | 30% | 10% | 20%
CCC(NC(=S)NCc1ccc(F)cc1)c1ccc(C(C)C)cc1 (centres undefined) | 7.1µM* | i | 4% | -17% | 5% | 23%
COc1ccc(C(=O)NNC(=S)NC(=O)c2ccc(Br)o2)cc1OC | i | i | -13% | -12% | 8% | 3.5µM*
CC(C)c1ccc(NC(=O)C(Cc2ccccc2)NS(=O)(=O)c2ccc3c(c2)oc(=O)n3C)cc1 (centres undefined) | i | i | 1% | nt | nt | 9%
CCC(=O)OC1(C)C(=O)C=C2C=C(C3CC3)OC=C2C1=O (centres undefined) | i | i | ? | nt | -11% | ?
COc1ccc(CCn2c3c(c(=O)[nH]c2=S)CN(Cc2ccccc2)CN3)cc1OC | nt | nt | nt | nt | 0% | nt
CCn1c(/C=C/c2ccccc2F)nc2ccccc2c1=O | i | i | 5% | 0% | -5% | 8.9µM*
COc1cc(CNc2ncnc3c2ncn3[C@H]2CN(Cc3cccc(C(F)(F)F)c3)C[C@@H](COC(C)=O)O2)cc(OC)c1OC | i | 20µM* | nt | nt | 1% | 17%
CC(=O)N1CCCc2cc(S(=O)(=O)N3CCC(C(=O)NC4CCC(C)CC4)CC3)ccc21 (centres undefined) | ? | i | -3% | nt | nt | 12%
CNc1ccc(/C=C/c2ccnc3ccccc23)cc1 | nt | nt | nt | nt | -8% | nt
C[C@H]1[C@@H](OC(=O)Nc2ccc(Br)cc2)CC[C@@]23CCCN2C(=O)CCC[C@@H]13 | nt | i | nt | nt | nt | nt
CCCN(C(=O)c1cc2c(s1)-c1ccccc1OC2)c1ccc(C(C)C)cc1 | i | i | -4% | nt | 27% | -6%
COC(=O)c1c(C)sc(-c2c(-c3cccc(Cl)c3)[nH]c3c2c(=O)[nH]c(=O)n3C)c1O | i | i | ? | nt | nt | -8%
CCSc1nnc(NC(=O)CSc2nccn2-c2cccc(C)c2C)s1 | i | i | 0% | 9% | 4% | 16µM*
CCN1CCN(C(=O)/C=C/c2ccc(C)o2)CC1 | i | nt | nt | -2% | -1% | 11%
CCCC1CCC2(CCCN2CCOC(=S)Nc2ccccc2Br)CC1 (centres undefined) | nt | i | nt | nt | nt | nt
Nc1nc(N2CCN(Cc3ccccc3)CC2)n[nH]1 | i | i | 35µM* | -2% | 1% | -21%
CC(C)NC(=O)C1(C)CCN1C(=O)c1c(F)cccc1F (centres undefined) | i | i | nt | nt | -8% | 23%
COc1cnc(-c2ccccn2)nc1Sc1ccc(F)cc1 | 10µM* | i | -5% | 7% | 9% | -19%
O=[N+]([O-])c1ccccc1Oc1ccc(Cl)c2cccnc12 | i | i | 3% | 2% | ? | 20µM*
O=C(Nc1ccc(F)c(Cl)c1)C1Cc2c(-c3cccc(F)c3)ccnc2O1 (centres undefined) | i | i | nt | nt | ? | 18µM*

Compound activity from PubChem BioAssay.
